Assay results from PubChem BioAssay (Tox21).
Results filed as inconclusive are left out. Calls of active or inactive are those of the source. Calls follow the shape of the dose curve; as a rule, active = well fitted cell-killing curve with a large enough effect in the repeat runs; inconclusive = weak or mixed curves, or effect the other way; inactive = flat fitted curve, though single readings scatter.
% is scaled to controls: 0 for no effect and ±100 for the full control effect.

Test: qHTS RealTime-Glo MT Cell Viability Assay in HepG2 cells - 0 hour (AID 1224889); also: nearly all actives have a fitted effect of over 50% in size
Settings: RealTime-Glo luminescence; series mostly up to 76.8 µM; activity change, negative = cytotoxicity: at the top concentration
Outline: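 Cell number in HepG2 cultures estimated from NanoLuc luminescence generated by metabolic reduction of a prosubstrate by living cells. The homogeneous, nonlytic format allowed repeated reads at 0, 8, 16, 24, 32 and 40 h of compound exposure.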
In the case of `CC(C)O`, the “activity change, negative = cytotoxicity” value is reported as 0.217% (inactive).
For `NC(=O)Cc1cccc(C(=O)c2ccccc2)c1N`, the “activity change, negative = cytotoxicity” value was -2.14% [at 35.3 µM] (inactive).
For `Cc1cc(S(=O)(=O)O)c(N)cc1Cl`, the “activity change, negative = cytotoxicity” value was -1.37% (inactive).
In the case of `Cc1ccc(C=O)s1`, the “activity change, negative = cytotoxicity” value is reported as 9.39% (inactive).
In the case of `CCCC1CCC(=O)O1` (stereo unspecified), the “activity change, negative = cytotoxicity” value is reported as -5.33% (inactive).
With `O=Cc1ccc(F)c(Br)c1` the “activity change, negative = cytotoxicity” value was 6% (inactive).
For `C[C@@H](N)C(=O)O`, the “activity change, negative = cytotoxicity” value was -0.749% [at 35.3 µM] (inactive).
For `O=C1CCCCC1C1CCCCC1` (stereo unspecified), the “activity change, negative = cytotoxicity” value was -6.6% (inactive).
With `CCCCCCCCCCCCOCCOS(=O)(=O)O` the “activity change, negative = cytotoxicity” value was -0.723% (inactive).
In the case of `O=C(O)c1cccc(Cl)c1Cl`, the “activity change, negative = cytotoxicity” value is reported as -17.6% (inactive).
With `CCCS(=O)c1ccc2nc(NC(=O)OC)[nH]c2c1` (stereo unspecified) the “activity change, negative = cytotoxicity” value was -5.31% [at 35.3 µM] (inactive).
For `Oc1ccccc1F`, the “activity change, negative = cytotoxicity” value was 6.64% (inactive).
With `CNCCC(Oc1ccccc1OC)c1ccccc1` (stereo unspecified) the “activity change, negative = cytotoxicity” value was 9.34% [at 35.3 µM] (inactive).
With `CCN1CC(CCN2CCOCC2)C(c2ccccc2)(c2ccccc2)C1=O` (stereo unspecified) the “activity change, negative = cytotoxicity” value was -1.09% [at 35.3 µM] (inactive).
For `CCC(=O)Nc1ccc(O)cc1`, the “activity change, negative = cytotoxicity” value was 6.93% [at 35.3 µM] (inactive).
For `COC(=O)c1ccc2cc(C(=O)OC)ccc2c1`, the activity change, negative = cytotoxicity was 9.21% [at 15.8 µM] (inactive).
In the case of `NC(=O)NS(=O)(=O)c1ccc(Cl)cc1`, the “activity change, negative = cytotoxicity” value is reported as 0.0108% [at 35.3 µM] (inactive).
With `CC1(O)CSC(C)(O)CS1` (stereo unspecified) the “activity change, negative = cytotoxicity” value was 3.61% (inactive).
For `CCN(O)CC`, the “activity change, negative = cytotoxicity” value was -5.04% (inactive).
With `OCCN(CCO)CCN(CCO)CCO` the “activity change, negative = cytotoxicity” value was 2.91% (inactive).
With `Cc1ccc(C)c(N)c1` the “activity change, negative = cytotoxicity” value was 0.587% (inactive).
In the case of `Nc1ccc2ccccc2c1S(=O)(=O)O`, the “activity change, negative = cytotoxicity” value is reported as -7.79% (inactive).
For `CC(=O)Nc1ccc(C)c(Cl)c1`, the “activity change, negative = cytotoxicity” value was 11.6% (inactive).
For `CCCOc1ccc2c(c1)CC[C@@H]1[C@@H]2CC[C@]2(C)C(OC)CC[C@@H]12` (stereo partly specified), the “activity change, negative = cytotoxicity” value was 3.21% [at 35.3 µM] (inactive).
In the case of `CCCCCCCCCC/C=C/C#N`, the “activity change, negative = cytotoxicity” value is reported as -1.37% (inactive).
With `OC[C@H]1O[C@@H](O[C@H]2[C@H](O)[C@@H](O)[C@H](O)O[C@@H]2CO)[C@H](O)[C@@H](O)[C@H]1O` the “activity change, negative = cytotoxicity” value was 7.92% (inactive).
In the case of `COc1cc(N)c(Cl)cc1C(=O)NC1CCN(Cc2ccccc2)CC1`, the “activity change, negative = cytotoxicity” value is reported as -5.17% [at 35.3 µM] (inactive).
In the case of `CO[Si](C)(C)OC`, the “activity change, negative = cytotoxicity” value is reported as 2.13% (inactive).
In the case of `COC(=O)c1ccc(OC)cc1`, the “activity change, negative = cytotoxicity” value is reported as 0.0956% (inactive).
In the case of `NS(=O)(=O)c1cc(-c2nn[nH]n2)c(NCc2cccs2)cc1Cl`, the “activity change, negative = cytotoxicity” value is reported as -3.99% [at 35.3 µM] (inactive).
In the case of `CCOc1ccc(NC(N)=O)cc1`, the “activity change, negative = cytotoxicity” value is reported as 4.09% (inactive).
In the case of `CCCCC1CCC(=O)O1` (stereo unspecified), the “activity change, negative = cytotoxicity” value is reported as -0.705% (inactive).
For `CC(CNC1CCCCC1)OC(=O)c1ccccc1` (stereo unspecified), the “activity change, negative = cytotoxicity” value was 0.66% [at 35.3 µM] (inactive).
With `CC(C)Nc1nc(N)nc(Cl)n1` the “activity change, negative = cytotoxicity” value was 12.6% (inactive).
In the case of `C/C(=N\O)[C@@H](C)NCC(C)(C)CN[C@H](C)/C(C)=N/O`, the “activity change, negative = cytotoxicity” value is reported as 7.43% [at 35.3 µM] (inactive).
With `CCCCNc1cc(C(=O)O)cc(S(N)(=O)=O)c1Oc1ccccc1` the “activity change, negative = cytotoxicity” value was 0.0704% [at 35.3 µM] (inactive).
